In PubChem BioAssay:
Records with an inconclusive call do not appear. For some of these results: Entries with a potency or affinity are not part of this list. The source made the active and inactive calls. Unless noted, how the calls were made is not given here.

Legend:
[1] = polyglutamine-triggered caspase-3 activation inhibitors, cell-based (AID 1583); details: polyglutamine-induced caspase-3 activation, cell assay; stronger effect = higher value;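 tested at 10 µM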
[2] = suppressors of polyQ aggregation in yeast, 75Q-TubU reporter (AID 1593); details: Yeast 75Q polyglutamine aggregation reporter
[3] = rescue of polyQ-huntingtin neuronal dysfunction in worms, whole organism, C. elegans mechanosensory neurons, N-terminal huntingtin (AID 1599); details: touch response, stronger effect = higher value
[4] = inhibitors of mitochondrial cytochrome c release, biochemical, purified mitochondria (AID 1603); details: stronger effect = lower value;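 further: mouse liver mitochondria challenged with calcium chloride; signal normalized to the plate average as 100%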
[5] = inhibitors of polyQ protein aggregation (AID 1604); details: polyglutamine-induced protein aggregation inhibition assay; stronger effect = higher value; tested at 2.5 µM
[6] = enhancers of glutamate uptake in motor neurons, MN-1 cell line (AID 1612); details: MN-1 motor neuron cells, stronger effect = higher value;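 further: tested at 1 µM final; 0% = mean of DMSO vehicle wells on each plate; positive means more glutamate uptake than control and negative means less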
[7] = reducers of polyQ inclusions in PC12 cells, cell-based, NGF-treated PC12, GFPQ80 (AID 1614); details: PC12 NGF-treated GFP-polyQ80 inclusion reduction;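 further: lower means fewer inclusions and 0 means no inclusions at all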
[8] = suppressors of polyglutamine aggregation in yeast, 75Q-TubH (AID 1616); details: S. cerevisiae 75Q-TubH polyglutamine aggregation suppression; stronger effect = higher value
[9] = hESC survival regulators, cell-based (AID 493140); details: human embryonic stem cell survival screen; stronger effect = higher value;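 further: cells exposed to compounds for four days before counting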
[10] = molecular target: ATP-dependent translocase ABCB1 (Homo sapiens) (UniProt P08183); experiment: MDR1 (ABCB1) efflux transporter inhibition, cell-based (AID 377; in the data active means fluorescence slope change above about 50%); details: MDR1-expressing cells, fluorescent substrate accumulation slope; stronger effect = higher value; concentration not given here
Chain of ATP-dependent translocase ABCB1 (Homo sapiens) (P08183 whole entry, looked up): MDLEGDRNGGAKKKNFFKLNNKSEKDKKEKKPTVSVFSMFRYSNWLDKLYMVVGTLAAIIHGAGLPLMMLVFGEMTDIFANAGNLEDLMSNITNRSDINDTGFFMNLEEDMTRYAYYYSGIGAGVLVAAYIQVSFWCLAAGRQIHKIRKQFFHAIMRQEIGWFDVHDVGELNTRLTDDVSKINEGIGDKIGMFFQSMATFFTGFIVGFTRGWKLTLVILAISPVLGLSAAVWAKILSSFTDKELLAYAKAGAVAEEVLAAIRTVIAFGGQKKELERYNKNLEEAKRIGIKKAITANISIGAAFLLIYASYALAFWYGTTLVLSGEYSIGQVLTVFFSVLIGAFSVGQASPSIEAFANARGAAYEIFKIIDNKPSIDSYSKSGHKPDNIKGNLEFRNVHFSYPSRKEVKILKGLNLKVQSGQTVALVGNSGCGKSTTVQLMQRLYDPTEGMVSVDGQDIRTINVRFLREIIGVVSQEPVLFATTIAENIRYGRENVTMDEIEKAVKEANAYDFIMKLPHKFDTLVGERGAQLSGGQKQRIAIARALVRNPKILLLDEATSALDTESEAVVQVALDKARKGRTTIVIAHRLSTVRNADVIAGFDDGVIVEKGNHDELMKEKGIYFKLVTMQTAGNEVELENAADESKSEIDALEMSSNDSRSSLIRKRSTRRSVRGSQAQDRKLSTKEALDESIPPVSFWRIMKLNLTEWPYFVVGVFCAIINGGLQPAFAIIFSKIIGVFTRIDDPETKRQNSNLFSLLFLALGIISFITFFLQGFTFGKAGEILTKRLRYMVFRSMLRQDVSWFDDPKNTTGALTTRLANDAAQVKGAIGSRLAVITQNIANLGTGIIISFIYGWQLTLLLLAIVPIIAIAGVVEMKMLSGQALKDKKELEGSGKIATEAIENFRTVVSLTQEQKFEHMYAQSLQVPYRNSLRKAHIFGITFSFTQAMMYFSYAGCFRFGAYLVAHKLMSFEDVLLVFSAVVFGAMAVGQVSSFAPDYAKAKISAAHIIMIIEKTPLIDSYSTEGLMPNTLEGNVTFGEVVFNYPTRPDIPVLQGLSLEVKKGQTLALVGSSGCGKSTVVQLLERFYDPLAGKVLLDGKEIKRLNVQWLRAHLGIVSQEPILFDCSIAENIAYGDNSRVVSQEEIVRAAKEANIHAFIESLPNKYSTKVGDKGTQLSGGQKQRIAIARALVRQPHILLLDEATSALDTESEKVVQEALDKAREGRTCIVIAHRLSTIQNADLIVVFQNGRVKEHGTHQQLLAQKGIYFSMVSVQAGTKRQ

SMILES	inhibition [1]	score [2]	rescue above control [3]	cytochrome c release ratio [4]	inhibition of aggregation [5]	glutamate uptake change [6]	inclusion score [7]	aggregation suppression score [8]	survival [9]	fluorescence slope change [10]
Cc1ccsc1/C=C/C1=NCCCN1C	26.5%	0.99	-7.31	0.66	25.5%	1.68%	2	1.28	20.3 (inactive)	–
CN1CCOC(c2ccccc2)c2ccccc2C1 (stereo not given)	4.24%	1.08	-6.88	0.83	74.7%	0.43%	1.5	1.44	21.3 (inactive)	5.9% (inactive)
CC1(C)OC(=O)NC1=O	-3.41%	1.47	14.1	0.85	33.3%	12.7%	2	1.01	9.33 (inactive)	19.4% (inactive)
Cc1cc(CC(=O)O)n(C)c1C(=O)c1ccc(Cl)cc1	-20.4%	0.85	20.8	0.92	83.3%	-4.24%	2	0.565	3.5 (inactive)	–
CCN(CC)CCOC(=O)C(c1ccccc1)c1ccccc1	11.6%	0.88	8.76	1.09	66.7%	15.8%	2	0.888	11.2 (inactive)	–
COc1ccc2c(c1)c(CC(=O)OCC(=O)O)c(C)n2C(=O)c1ccc(Cl)cc1	-2.12%	0.67	4.6	1.11	77.8%	-11%	2	0.866	19.2 (inactive)	79% (active)
CO[C@]12C[C@@H](COC(=O)c3cncc(Br)c3)CN(C)[C@@H]1Cc1cn(C)c3cccc2c13	2.79%	0.99	12.5	0.85	65.4%	6.29%	2	1.56	7.92 (inactive)	159% (active)
CC(=O)Nc1ccc(OCC(O)CNC(C)C)cc1 (stereo not given)	19.6%	1	6.87	0.77	66.7%	-0.19%	2	1.1	20.5 (inactive)	57.7% (active)
Cc1ncc([N+](=O)[O-])n1CCO	-3.1%	1.16	22.1	0.97	58.7%	20.8%	2	0.969	10.8 (inactive)	22.4% (inactive)
CCCCN(CCCC)CCCOC(=O)c1ccc(N)cc1	5.65%	1.13	-6.3	0.76	39.2%	-0.54%	2	1.28	2.17 (inactive)	85.2% (active)
NC(=O)NC1NC(=O)NC1=O (stereo not given)	2.28%	1.2	-1.57	0.93	74.6%	-8.53%	2	0.815	26.8 (inactive)	–
Cc1cc(NC(=O)C2=C(O)c3ccccc3S(=O)(=O)N2C)no1	49.9%	0.18	-11.8	1.04	72.2%	11.8%	2	-0.565	12.4 (inactive)	–
CC1CCc2cc(F)cc3c(=O)c(C(=O)O)cn1c23 (stereo not given)	4.46%	1.12	-5.46	1.29	44.4%	3.94%	2	0.905	26.8 (inactive)	50.2% (active)
CCn1cc(C(=O)O)c(=O)c2cnc(N3CCCC3)nc21	-13.1%	0.98	7.28	1.33	85.9%	-9.95%	2	1.27	4.5 (inactive)	55.2% (active)
Cc1ccnc(NS(=O)(=O)c2ccc(N)cc2)n1	3.68%	0.98	11.1	0.88	38%	-29.5%	2	1.19	6.5 (inactive)	18.7% (inactive)
Cc1c(NC(C)C)c(=O)n(-c2ccccc2)n1C	6.61%	1.54	-6.83	1.16	13.7%	28.4%	2	1.14	7.42 (inactive)	–
CS(=O)(=O)c1ccc([C@@H](O)[C@@H](CO)NC(=O)C(Cl)Cl)cc1	-7.88%	0.79	-0.62	0.72	100%	16.7%	2	0.726	14.4 (inactive)	–
O=C(O)c1ccccc1OP(=O)(O)O	6.6%	0.8	-8.86	1.13	61%	-7.63%	2	0.8	6.17 (inactive)	–
CC(C)(Oc1ccc(Cl)cc1)C(=O)O	17.7%	1.27	11.6	1.13	38.2%	12.1%	2	1.01	4.75 (inactive)	21.7% (inactive)
O=C(O)c1ccccc1Nc1cccc(C(F)(F)F)c1	-0.73%	-0.37	3.52	1.3	73.1%	-15.4%	2	-0.092	25.2 (inactive)	92.3% (active)
O=C(O)c1ccccc1C(=O)Nc1ccc(S(=O)(=O)Nc2nccs2)cc1	-4.35%	1.11	-3.35	0.81	12.9%	2.49%	2	1.17	11.2 (inactive)	52.9% (active)
Nc1ccc(S(=O)(=O)Nc2ccccn2)cc1	-3.18%	1.17	5.7	0.88	24.2%	-8.49%	2	1.05	9.08 (inactive)	12.6% (inactive)
CN1CCC(OC(c2ccccc2)c2ccccc2)CC1	-34.9%	1.74	-9.83	1.09	81.6%	17.3%	2	1.27	4.58 (inactive)	7.9% (inactive)
COc1ccccc1OCC(O)CO (stereo not given)	-27.7%	0.87	-10.8	1.15	58.9%	-12.9%	2	0.924	4.75 (inactive)	12.6% (inactive)

SMILES	inhibition [1]	score [2]	rescue above control [3]	cytochrome c release ratio [4]	inhibition of aggregation [5]	glutamate uptake change [6]	inclusion score [7]	aggregation suppression score [8]	survival [9]	fluorescence slope change [10]
C[n+]1ccccc1/C=N/O	17.5%	1.27	6.93	1.18	91.3%	-3.95%	2	1.54	5.75 (inactive)	–
CCN(CC)C(=O)N1CCN(C)CC1	14.8%	1.32	-3.55	0.61	85.9%	-11.4%	2	1.44	18.8 (inactive)	25.5% (inactive)
COc1cc(C(=O)NCc2ccc(OCCN(C)C)cc2)cc(OC)c1OC	17.1%	1.06	-0.31	0.61	75.6%	0.14%	2	0.824	15.8 (inactive)	–
Cc1onc(-c2ccccc2Cl)c1C(=O)N[C@@H]1C(=O)N2[C@@H]1SC(C)(C)[C@@H]2C(=O)O	-3.1%	1.4	1.76	1.27	77%	-4.39%	2	1.08	24.6 (inactive)	68% (active)
NC(N)=NCCN1CCCCCCC1	22.4%	1.49	-4.52	1.17	35.2%	-19.4%	2	1.06	13.9 (inactive)	125% (active)
CC(=O)OC/C=C(C)/C=C/C=C(C)/C=C/C1=C(C)CCCC1(C)C	-4.49%	1.02	0.33	1.12	85.2%	-12.9%	–	0.917	–	–
CC(N)CCCC(C)(C)O (stereo not given)	23.3%	1.12	-5.82	0.68	19.1%	-4.36%	2	1.46	21.5 (inactive)	–
Cc1cccc(N(C)C(=S)Oc2ccc3ccccc3c2)c1	-3.4%	-1.43	-1.37	0.96	57.4%	-6.25%	2	0.257	27.3 (inactive)	–
NC(N)=NS(=O)(=O)c1ccc(N)cc1	-31.1%	1.49	-3.67	1.37	93.6%	5.91%	2	1.54	11.5 (inactive)	–
O=C1c2ccccc2C(=O)C1c1ccccc1	16.8%	0.9	2.74	0.89	3.03%	6.38%	2	0.588	8.58 (inactive)	–
CC(=O)NS(=O)(=O)c1ccc(N)cc1	11.3%	1.36	-14.1	1.02	48.5%	16.9%	2	1.16	17.3 (inactive)	–
CCC(=O)O[C@H]1[C@H](O[C@@H]2[C@@H](C)[C@H](O[C@H]3C[C@@](C)(OC)[C@@H](O)[C@H](C)O3)[C@@H](C)C(=O)O[C@H](CC)[C@@](C)(O)[C@H](O)[C@@H](C)C(=O)[C@H](C)C[C@@]2(C)O)O[C@H](C)C[C@@H]1N(C)C	-0.34%	-0.96	11.4	1.02	87.3%	-11.5%	–	-0.59	–	–
CCn1cc(C(=O)O)c(=O)c2cnc(N3CCNCC3)nc21	-5.14%	1.35	5.83	0.98	72.4%	-1.23%	2	1.16	5.25 (inactive)	–
Nc1nc(=S)c2[nH]cnc2[nH]1	7.19%	1.07	-10.2	0.96	83.1%	-1.16%	–	1.86	–	–
CN(Cc1cc(Br)cc(Br)c1N)C1CCCCC1	50%	1.59	-1.24	1.12	80.3%	-11.2%	–	1.07	–	–
CCCCCCc1ccc(O)cc1O	8.69%	0	-4.19	0.54	56.7%	15.5%	–	-0.0012	–	–
CCC(Cc1c(I)cc(I)c(N)c1I)C(=O)O (stereo not given)	-9.96%	-1.24	-0.81	1.14	1.96%	7.36%	2	0.027	8.83 (inactive)	–
C=CCSCC1Nc2cc(Cl)c(S(N)(=O)=O)cc2S(=O)(=O)N1 (stereo not given)	-19.5%	0.96	4.12	0.99	-7.48%	-15.5%	2	0.983	6.42 (inactive)	–
Nc1ccc(S(=O)(=O)Nc2nccs2)cc1	6.1%	1.37	-1.24	0.85	66.2%	13.7%	2	1.31	23.3 (inactive)	–
CC(=O)N(O)CCCCCNC(=O)CCC(=O)N(O)CCCCCNC(=O)CCC(=O)N(O)CCCCCN	-1.64%	0.93	-3.69	0.93	63.2%	-8.52%	2	1.05	4 (inactive)	–
CC1(C)S[C@@H]2[C@H](NC(=O)[C@H](N)c3ccccc3)C(=O)N2[C@H]1C(=O)O	14.1%	1.62	-3.83	1.35	80.3%	-16.2%	2	1.58	14.2 (inactive)	–
O=C1OC(c2ccc(O)cc2)(c2ccc(O)cc2)c2ccccc21	-3.42%	1.29	8.67	4.22	70.1%	-16.5%	–	1.31	–	–
Cc1cc(C)nc(NS(=O)(=O)c2ccc(N)cc2)n1	5.54%	1.45	-12.8	1.13	22.2%	2.45%	2	1.21	3.75 (inactive)	–
